# PubChem BioAssay
# Experiment: binders from COS7 lysate, DM2A8 probe, primary screen, torsin A project, cell lysate, small-molecule microarray, fluorescence 635/667 (AID 1065)
# Conditions: higher = more signal, COS7 lysate expressing mutant human TOR1A
row,Compound,composite z-score
1,COCCOC(=O)N1C(=O)[C@@]2(c3cc(C#CCNC(N)=O)ccc31)[C@H](C(=O)NC[C@H](O)c1ccccc1)[C@H]1C(=O)O[C@H](c3ccccc3)[C@H](c3ccccc3)N1[C@@H]2c1ccc(OCCO)cc1,0.249
2,COC(=O)[C@@]1(Cc2ccc(F)cc2)[C@H]2c3cc(C(=O)N(C)C)n(CCn4cc([N+](=O)[O-])nc4C)c3C[C@H]2CN1C(=O)c1ccccc1,-0.498
3,CN(C)CCCCNC(=O)[C@H]1C[C@H]2C(=O)N[C@@H](Cc3ccccc3)C(=O)N2[C@H]1c1cccc(OCCO)c1,0.46
4,CCCCN1CC=CC23O[C@@H]4/C=C\CCC(C)OC(=O)C4[C@H]2C(=O)N(C(C)CO)[C@@H]3C1=O (stereo not given in full),-0.248
5,CCCCC(=C=CC[C@@H](O)c1cccc(OCCO)c1)CCO,-0.555
6,CN1C=C(C(=O)OCCS(C)(=O)=O)C(C(=O)OCCS(C)(=O)=O)=CC(CCCO)=CC1c1ccc(CN2CCCC2)cc1 (stereo not given),0.156
7,C#CCN(C/C=C/c1ccccc1)[C@H](CO[Si](C)(C)C(C)(C)C)c1ccccc1,-0.0566
8,O=C1O[C@H](c2ccccc2)[C@H](c2ccccc2)N2[C@H]1[C@@H](C(=O)N1CCN(c3ncccn3)CC1)[C@]1(C(=O)Nc3ccccc31)[C@H]2c1ccc(O)cc1,0.918
9,[N-]=[N+]=NCc1ccccc1[C@@H]1OC(c2ccc(OCCCO)cc2)=N[C@]1(Cc1ccccc1)C(=O)NCc1ccccc1,-0.649
10,C=CCOC(=O)[C@H]1[C@@H]2C(=O)O[C@@H](c3ccccc3)[C@@H](c3ccccc3)N2[C@@H](c2ccc(OCCOC(=O)[C@@H]3C[C@@H]4C(=O)N[C@@H](CC(C)C)C(=O)N4[C@@H]3c3ccc(O)cc3)cc2)[C@]12C(=O)Nc1ccc(I)cc12,0.246
11,CC(C)CNC(=O)[C@@]1(C)c2ccccc2C(=O)N(Cc2cc(F)cc(C(F)(F)F)c2)[C@H]1c1ccc(CO)cc1,-0.188
12,NCCCC[C@@H]1NC(=O)[C@H]2C[C@@H](C(=O)O)[C@@H](c3cccc(OCCO)c3)N2C1=O,1.57
13,CC(C)C[C@@H]1NC(=O)[C@H]2C[C@@H](C(=O)NCCCCCNC(=O)CS)[C@@H](c3ccc(O)cc3)N2C1=O,0.929
14,CO[C@H]1O[C@H](CO)[C@@H](OC(=O)Nc2ccccc2)[C@@H]2OC(=O)[C@H](Cc3ccccc3)C/C=C/C[C@@H](Cc3ccccc3)C(=O)O[C@@H]12,0.779
15,CC(C)CNC(=O)[C@@H]1c2ccccc2C(=O)N(Cc2ccccc2Cl)[C@H]1c1ccc(CO)cc1,0.0116
16,CCc1cccc(NC(=O)O[C@H]2[C@H](OC(=O)Nc3ccc4c(c3)OCO4)[C@H](OC(=O)Nc3ccc4c(c3)OCO4)[C@@H](OC)O[C@@H]2CO)c1,0.052
17,CCN(CC)c1ccc(N2CC=CC34O[C@@H]5C=CCOC(=O)[C@@H]5[C@H]3C(=O)N(CCCO)[C@@H]4C2=O)cc1 (stereo not given in full),0.15
18,C=C(CCCC)/C(=C/C[C@H](OC(C)=O)c1cccc(OCCO)c1)c1cc(C(=O)OC)ccc1OC,-0.325

row,Compound,composite z-score
1,C=C(COC)/C(=C/C[C@H](OC(=O)c1ccncc1)c1ccc(OCCO)cc1)c1cc(C(=O)OC)ccc1OC,-0.0024
2,NC(=O)NCC#Cc1ccc2c(c1)[C@]1(C(=O)N2)[C@H](C(=O)Nc2nc3ccccc3s2)[C@H]2C(=O)O[C@H](c3ccccc3)[C@H](c3ccccc3)N2[C@@H]1c1ccc(OCCO)cc1,-0.164
3,C=CCNC(=O)[C@H]1[C@@H]2C(=O)O[C@@H](c3ccccc3)[C@@H](c3ccccc3)N2[C@@H](c2ccc(O)cc2)[C@]12C(=O)Nc1ccc(C#CC3=CCCCC3)cc12,2.01
4,C=CCC(OC(C)=O)[C@@H]1[C@@H](N(Cc2cccc3ccccc23)C(=O)c2ccc(-c3ccccc3)cc2)c2cc(OCCCO)ccc2N1C(=O)c1ccc2ccccc2n1 (stereo not given in full),0.116
5,O=C1c2ccccc2[C@](Cc2ccccc2I)(C(=O)O)[C@H](c2ccc(CO)cc2)N1Cc1ccccc1,0.996
6,CC(C)[C@@H](C(=O)O)n1cc(-c2ccccc2)nn1,0.692
7,C/C=C/CN(C(=O)C#Cc1ccccc1)[C@H](CO[Si](C)(C)C(C)(C)C)c1ccccc1,0.183
8,COCCOC(=O)N1C(=O)[C@@]2(c3cc(C#CCCO)ccc31)[C@H](c1ccc(O)cc1)N1[C@H](c3ccccc3)[C@H](c3ccccc3)OC(=O)[C@H]1[C@@H]2C(=O)N1CCc2cc(OC)c(OC)cc2C1,0.366
9,Cc1ccc(S[C@]2(C(=O)NC3CC3)CC(=O)N(Cc3cc(C(F)(F)F)cc(C(F)(F)F)c3)[C@@H]2c2ccc(CO)cc2I)cc1,1.11
10,C[N+](C)(C)CCCC[C@@H]1NC(=O)[C@H]2C[C@@H](C(=O)NCCCCCNC(=O)CS)[C@@H](c3ccc(O)cc3)N2C1=O,-0.0727
11,CC[C@H](C)C(=O)O[C@H]1CC[C@]2(C)C3=C(CCC2C1(C)C)[C@]1(C)CC[C@H]([C@H](C)CCCC(C)C)[C@@]1(C)CC3 (stereo not given in full),0.191
12,COCCOC(=O)N1C(=O)[C@@]2(c3cc(C#CCC(C(=O)OC)C(=O)OC)ccc31)[C@H](C(=O)N1CCCCCCC1)[C@H]1C(=O)O[C@H](c3ccccc3)[C@H](c3ccccc3)N1[C@@H]2c1ccccc1OCCO,1.8
13,C=CCOC(=O)[C@H]1[C@@H]2C(=O)O[C@@H](c3ccccc3)[C@@H](c3ccccc3)N2[C@@H](c2ccc(OCCOC(=O)[C@H]3C[C@H]4C(=O)NCC(=O)N4[C@H]3c3ccc(O)cc3)cc2)[C@]12C(=O)Nc1ccc(I)cc12,1.03
14,CC#CCO[Si](C#CCCCCCC)(C(C)C)C(C)C,-0.134
15,CC(c1ccccc1)C(O)C1C=CC2C(=O)N(c3ccccc3)C(=O)C2N1Nc1ccc(C#N)cc1 (stereo not given),0.358
16,O=C1c2ccccc2[C@@]2(Cc3ccccc3N(Cc3ccccc3)C2=O)[C@H](c2ccc(CO)cc2)N1Cc1ccccc1,-0.0642
17,CC(C)CNC(=O)[C@@H]1c2ccccc2C(=O)N(CC23CC4CC(CC(C4)C2)C3)[C@H]1c1ccc(CO)cc1,0.0614
